Measured values: the supplement of paper PMC6555819

How the values were obtained:
Assay in all cases: PBM binding z-score (relative to random genomic background probes); higher = stronger binding; sequences stand for … in GC…GCGATTGACAGCGTAGAATGAAGG
[1] = test system: FXR:RXRa (NR concentration 270 nM, RXRa partner concentration 90 nM)
How it was run: (§1)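 Custom Agilent 4×180K protein-binding microarrays carried double-stranded probes, each with a 34-nt variable region. These regions held direct-repeat seeds, single-nucleotide variants, half-site ablations and random human genomic background sequences. Ligand-free nuclear receptor dimers were incubated on the arrays for 1 h, antibodies against each partner (one per run) detected binding, and scanned fluorescence was regression-normalized. Binding z-scores take the random background probes as reference.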

[2] = test system: LXRa:RXRa (NR concentration 270 nM, RXRa partner concentration 90 nM)
How it was run: as §1

[3] = test system: LXRa homodimer (NR concentration 270 nM)
How it was run: as §1

[4] = test system: LXRb:RXRa (NR concentration 270 nM, RXRa partner concentration 90 nM)
How it was run: as §1

[5] = test system: LXRb homodimer (NR concentration 270 nM)
How it was run: as §1

[6] = test system: PPARa:RXRa (NR concentration 270 nM, RXRa partner concentration 90 nM)
How it was run: as §1

[7] = test system: PPARg:RXRa (NR concentration 180 nM, RXRa partner concentration 90 nM)
How it was run: as §1

[8] = test system: PPARg:RXRa 270nM:90nM, anti-RXR (NR concentration 270 nM, RXRa partner concentration 90 nM)
How it was run: as §1

[9] = test system: PPARg:RXRa 30nM:10nM, anti-RXR (NR concentration 30 nM, RXRa partner concentration 10 nM)
How it was run: as §1

[10] = test system: PPARg:RXRa 90nM:30nM, anti-RXR (NR concentration 90 nM, RXRa partner concentration 30 nM)
How it was run: as §1

| Sequence | PBM binding z-score [1] | PBM binding z-score [2] | PBM binding z-score [3] | PBM binding z-score [4] | PBM binding z-score [5] | PBM binding z-score [6] | PBM binding z-score [7] | PBM binding z-score [8] | PBM binding z-score [9] | PBM binding z-score [10] |
| --- | --- | --- | --- | --- | --- | --- | --- | --- | --- | --- |
| TTTAGTTGGTCACGGAGGTCACACACGACGGGTA | 3.66 | 3.83 | 3.02 | 3.45 | 1.48 | 4.21 | 4.64 | 4.76 | 2.06 | 3.63 |
| CCTCGGAGGACAACAGGAGGTCTGAGCTGCCAGA | -0.506 | -0.574 | -0.845 | -1.09 | -1 | -0.764 | -0.138 | -0.868 | -1.36 | -1.17 |
| GCTCACGGGTCAAAGGTTATAGCATGAATAGAAT | 7.17 | 5.69 | 0.496 | 5.67 | 0.379 | 6.85 | 9.36 | 8.27 | 6.88 | 8.29 |
| AGTCAAAGTTCATCTAGGTAACGTTAGATATGCT | 6.45 | 6.1 | 5.46 | 3.96 | 1.99 | 4.88 | 6.36 | 6.31 | 3.3 | 5.58 |
| CGAAATAGGTCATCCAGGACAGTGAATACATTGA | 5.99 | 4.69 | 1.25 | 3.8 | 0.842 | 5.87 | 7.32 | 6.78 | 4.39 | 6.21 |
| CCTAGTTGGGCAAGGTCACACACGCTATAGGTAC | 3.55 | 3.21 | 1.32 | 3.28 | 0.0205 | 3.88 | 2.45 | 2.92 | 1.03 | 2.25 |
| CCTATTAGTGGACCATAAGGGCAACCGAAGCTCG | 0.107 | 0.131 | 0.000985 | 0.0463 | 0.134 | 0.591 | 0.711 | 1.08 | 0.116 | 0.489 |
| CAGCCTAGGTCAGGGCCGGTATAGGAGGAACGTT | 1.62 | 0.777 | -0.703 | 0.466 | -1.51 | 1.97 | 0.482 | 0.692 | -0.326 | -0.0222 |
| ACTATTAGTTGACTTACGGCAACCGATACGACGC | 0.213 | 0.066 | 0.174 | 0.412 | 0.908 | -0.179 | 1.09 | 0.0509 | 0.212 | 0.113 |
| CCTACTGGGCCACGAGAGGTCATTGATTCAGTGA | 3.4 | 4.47 | 4.55 | 3.57 | 0.302 | 4.09 | 4.45 | 4.16 | 1.68 | 3.1 |
| CCGACTTGGGCATAAGGTTACCATAAGCCAGCCC | 0.141 | 1.54 | -0.195 | 0.516 | -1.29 | 0.631 | 0.738 | 0.712 | -0.372 | 0.427 |
| TCTTGTAGATCAGCAGGTTAAGTAAGCTGGCCAA | 0.169 | 0.366 | -0.23 | 0.424 | -0.524 | 0.865 | -0.624 | 1.25 | 2.73 | 2.04 |
| CCTAGTTGGTCAGCAGGTCACACACCGGATATGA | 1.89 | 1.8 | 1.16 | 2 | 0.372 | 2.85 | 2.27 | 2.51 | 0.854 | 1.83 |
| AGAATTAGGTTATTAAGATCAGGGAATTGCGGTC | 0.488 | 0.607 | 0.495 | 0.404 | 0.244 | 1.87 | 1.99 | 2.31 | 1.74 | 1.58 |
| TCATATAGGTAAAAGGTGAACGTCGGTGTGGTAA | 2.13 | 2 | 0.308 | 1.96 | 0.0983 | 5.54 | 9.49 | 8.84 | 8.77 | 9.46 |
| CCTAGCAGGCCAGAGTCACTCAAGCATTTCGCTT | -0.525 | -0.329 | -0.444 | -0.519 | -1.47 | -0.299 | -0.117 | -0.25 | -0.904 | -0.753 |
| CGTCCAAGGTGAAGGTCAGTGAAAGAGACTCGAA | 1.84 | 1.4 | -0.233 | 1.25 | -0.872 | 3.04 | 2.5 | 2.81 | 0.634 | 1.96 |
| ATATTTAGGTTACATCCGGGTCATTCAGGCTATG | 2.65 | 4.19 | 2.61 | 3.21 | 1.94 | 4.28 | 4.37 | 4.16 | 2.28 | 3.35 |
| GCAGACAGGTGAAACGCAGGTAAATCAGGGTGGC | -0.326 | -0.128 | -0.519 | -0.258 | -0.862 | 0.983 | 0.513 | -0.213 | -0.632 | -0.346 |
| ACTAATAGTTGACTTAGGGCAACCGATACGACGC | 0.35 | 0.168 | 0.0838 | -0.131 | 0.352 | -0.132 | 0.962 | 0.054 | 0.137 | 0.153 |
| CGTTACGGGTCACTGACAGGTTATAGCATTTGGA | 5.82 | 4.13 | 0.216 | 3.8 | -0.201 | 5.54 | 4.6 | 4.21 | 1.79 | 3.39 |
| CCGAGTAGGGTATGGGGCATTCAGGCAACGGTGA | -0.164 | -0.318 | -0.305 | 0.261 | -0.00353 | 1.14 | 2.09 | 3.6 | 1.5 | 3.18 |
| AGAATGAGGTTATACGTAGATCAGGCAAGAAAGT | 1.83 | 1.82 | -0.142 | 1.29 | -0.0449 | 3.31 | 1.97 | 2.21 | 0.758 | 1.71 |
| CTTCCAAGGTCAGAGAGGTCAGTGAATGCCGAGT | 5.96 | 5.16 | 3.44 | 4.49 | 0.991 | 4.78 | 3.44 | 4.24 | 1.24 | 2.89 |
